Drawing on PubChem BioAssay (NCATS), this text covers Potency for 16 molecules.

Records with an inconclusive call do not appear. The source made the active and inactive calls. Calls follow the shape of the dose curve; as a rule, active = well fitted inhibition curve with a large enough effect; inconclusive = small, poorly fitted or top-dose-only effect; inactive = flat fitted curve, though single readings scatter.

Common to all, as to assay: qHTS profiling for inhibitors of Plasmodium falciparum proliferation (AID 504749); also: nearly all actives have a fitted effect of over 60% in size
What all share (settings): P. falciparum in erythrocytes, SYBR Green DNA, 72 h; series mostly up to 28.7 µM

One assay concerns CP305. The method, boiled down:
(§1)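 P. falciparum-infected erythrocytes (0.3% parasitemia, 2.5% hematocrit) incubated with compound 72 h at 37 C, 5% CO2. Parasite DNA detected by SYBR Green after lysis, overnight at room temperature; normalised to 0.29 uM artemisinin and DMSO.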

In the next assay the test system is CP329. The method, boiled down:
as §1

In a further assay the test system is CP335. The gist of the method: as §1
The subject of a further assay is DFO2036. The method, boiled down:
as §1

Another assay relates to DIV30. The gist of the method:
as §1

Another assay relates to Dd2. The gist of the method:
as §1

The test system of a further assay is ECU. The method, boiled down: as §1
Another assay has as its system FAB9. The gist of the method: as §1
Another assay deals with GB4. The method, boiled down: as §1
A further assay has as its system ICS. The gist of the method: as §1
In another assay the test system is JCK. The method, boiled down:
as §1

The next assay concerns N140. The gist of the method:
as §1

The test system of a further assay is P93_24. The gist of the method:
as §1

The next assay concerns P94_40. The method, boiled down: as §1
For another assay, the system named is PAD. The gist of the method: as §1
For another assay, the system named is CP315. The gist of the method: as §1
The test system of a further assay is CP325. The gist of the method: as §1
A further assay relates to DIV14. The method, boiled down:
as §1

The test system of the next assay is DIV17. The gist of the method:
as §1

Another assay relates to HB3. The gist of the method: as §1
Potency is read from the fitted curve at half-maximal effect.

Regarding `O.O.O.O.O.O.O.O=S(=O)([O-])[O-].[Co+2]`, the Potency with CP305 is 6.75 µM (active); with CP329 it was 12 µM (active); in the assay with CP335 it was 6.75 µM (active); in the assay on DFO2036, 11.2 µM (active); in the assay on DIV30, 9.53 µM (active); in the assay with Dd2 it was 7.94 µM (active). The Potency in the assay with ECU is 12.6 µM (active); in the assay with FAB9 it was 11.2 µM (active); with GB4, 8.49 µM (active); with ICS, 5.62 µM (active); in the assay with JCK, 12.6 µM (active); with N140 it was 12.6 µM (active). Besides, the Potency entry in the assay on P93_24, with P94_40 and in the assay with PAD was “inactive” in each case.
On to `CC(CN(C)C)CN1c2ccccc2Sc2ccc(C(F)(F)F)cc21` (stereo unspecified), for which the Potency result in the assay with CP315, in the assay on CP325 and with FAB9 was “inactive” in each case. The Potency in the assay with DFO2036 was 10 µM (active); in the assay on DIV14, 5.36 µM (active); in the assay with DIV17 it was 3.01 µM (active); with Dd2 it was 3.55 µM (active); in the assay with ICS it was 10 µM (active); in the assay with N140, 11.2 µM (active). In addition, the results for the Potency in the assay on P93_24 and with P94_40 were 10 µM (active) and 5.01 µM (active), respectively.
Consider `CN(C)CCC=C1c2ccccc2C(C)(C)c2ccccc21`, for which the Potency result in the assay with CP329, in the assay on FAB9, in the assay with HB3 and in the assay on JCK was “inactive” throughout. Moreover, the Potency with DIV14 is 6.75 µM (active); with DIV17, 6.75 µM (active); with GB4 it was 13.5 µM (active); in the assay on ICS, 7.94 µM (active).
Take `CC(C)(C)CC(C)(C)c1ccc(OCCO)cc1`: the Potency result in the assay on CP305, with CP325, in the assay on CP329, in the assay on CP335, in the assay on DFO2036 and in the assay with DIV14 was “inactive” in each case. Besides, the Potency entry in the assay on DIV17, with DIV30, in the assay on Dd2, in the assay on ECU, in the assay on FAB9 and with GB4 was “inactive” in each case. In addition, the Potency entry in the assay on HB3, in the assay with ICS, in the assay with JCK, in the assay on P93_24, in the assay on P94_40 and in the assay with PAD was “inactive” in each case.
In the case of `CCOc1cc(-c2nccc3cc(OC)c(OC)cc23)cc(OCC)c1OCC`, the Potency result in the assay on CP325 is “inactive”. The Potency with ECU is 11.2 µM (active).
For the molecule `CNC(=O)c1c(I)c(C(=O)NCC(=O)Nc2c(I)c(C(=O)O)c(I)c(C(=O)NCCO)c2I)c(I)c(N(C)C(C)=O)c1I`, the Potency result in the assay with CP305, with CP325, with CP329, in the assay on CP335, in the assay on DFO2036 and with DIV14 was “inactive” in each case. Besides, the Potency result in the assay with DIV17, in the assay on DIV30, in the assay on Dd2, in the assay with ECU, in the assay on FAB9 and in the assay on GB4 was “inactive” each time. Further, the Potency result in the assay on HB3, in the assay with ICS, in the assay on JCK, in the assay with N140, in the assay with P93_24 and in the assay on P94_40 was “inactive” in each case. Besides, in the assay on PAD, the Potency result is “inactive”.
Regarding `C/C(=C\C(=O)OCCCCCCCCC(=O)O)C[C@@H]1OC[C@H](C[C@@H]2O[C@H]2[C@@H](C)[C@H](C)O)[C@@H](O)[C@H]1O`, the Potency in the assay on CP335 is 0.151 µM (active); in the assay on Dd2, 0.178 µM (active); in the assay with P94_40, 0.141 µM (active).
`Cn1c(O)c(N=NC(N)=S)c2ccccc21`: the Potency result in the assay on CP315, in the assay with CP325, in the assay with CP329, in the assay with FAB9 and in the assay on JCK was “inactive” in each case. Also, in the assay with ICS, the Potency was 11.2 µM (active).
`CNC(=O)[C@H](Cc1c[nH]c2ccccc12)NC(=O)[C@@H](CC(=O)NO)CC(C)C`: the Potency entry in the assay on CP315 and in the assay with JCK was “inactive” each time.
As for `N#Cc1ccc2c(c1)N(CCCN1CCC(O)CC1)c1ccccc1S2`, the Potency entry with CP315, with ECU, in the assay on FAB9, in the assay on HB3 and in the assay on JCK was “inactive” throughout. Moreover, the Potency in the assay with DIV14 is 8.49 µM (active); in the assay on DIV17, 9.53 µM (active); in the assay on Dd2, 5.01 µM (active); with N140 it was 12.6 µM (active).
For `COc1cc(NCCCC(C)N)c2ncccc2c1` (stereo unspecified), the Potency with CP305 was 6.75 µM (active); with CP325, 7.57 µM (active); in the assay on CP335, 6.75 µM (active); with DFO2036 it was 11.2 µM (active); in the assay on DIV14 it was 2.13 µM (active); in the assay on DIV17, 1.35 µM (active). Moreover, the Potency is 4.78 µM (active) in the assay on DIV30; 2 µM (active) in the assay on Dd2; 2.82 µM (active) with ECU; 4.47 µM (active) in the assay with FAB9; 2.13 µM (active) with GB4; 3.55 µM (active) in the assay with HB3. Besides, the Potency with ICS is 0.891 µM (active); in the assay on N140, 5.62 µM (active); in the assay with P93_24, 2.24 µM (active); with P94_40, 4.47 µM (active); in the assay on PAD, 0.398 µM (active).
`Cc1ncc[nH]1`: the Potency entry in the assay with CP305, with CP325, with CP329, in the assay with CP335, with DFO2036 and with DIV14 was “inactive” in each case. Further, the Potency entry in the assay on DIV17, with DIV30, in the assay on Dd2, with ECU, with FAB9 and in the assay on GB4 was “inactive” in each case. The Potency entry with HB3, with ICS, in the assay with JCK, with N140, in the assay with P93_24 and in the assay on P94_40 was “inactive” each time. Moreover, in the assay on PAD, the Potency entry is “inactive”.
Consider `CC(=O)[O][Al][O]C(C)=O`, for which the Potency entry in the assay on CP315, in the assay with CP335, with DFO2036, with DIV30, with Dd2 and with ECU was “inactive” throughout. The Potency result with FAB9, in the assay on HB3, in the assay on ICS, in the assay on JCK, with N140 and in the assay with P93_24 was “inactive” each time. Further, the Potency entry with P94_40 and with PAD was “inactive” throughout.
For `OCc1ccccc1`, the Potency result in the assay with CP315 and in the assay with CP329 was “inactive” each time. Further, in the assay with ICS, the Potency was 2.24 µM (active).
For the molecule `O=C(c1cc2ccccc2o1)N1CCN(Cc2ccccc2)CC1`, the Potency result in the assay with CP305, with CP315, in the assay on DIV30, with Dd2, with FAB9 and in the assay with HB3 was “inactive” throughout. The Potency result in the assay with ICS, in the assay with JCK and in the assay on P94_40 was “inactive” each time.
Turning to `CSCCC(N)C(=O)O` (stereo unspecified), the Potency result in the assay with CP305, in the assay with CP325, in the assay on CP329, in the assay with CP335, in the assay with DFO2036 and in the assay with DIV14 was “inactive” in each case. The Potency entry in the assay on DIV17, with Dd2, in the assay on ECU, with FAB9, with HB3 and with ICS was “inactive” each time. For the same molecule, the Potency result in the assay with JCK, in the assay with N140, in the assay with P94_40 and in the assay on PAD was “inactive” in each case.
